# Screening results: PubChem BioAssay, National Center for Advancing Translational Sciences (NCATS)
# Sm TGR block: inhibitors of Schistosoma mansoni thioredoxin glutathione reductase | Potency, µM (top dose mostly 114 µM), actives largely listed as inhibitors | purified TGR, DTNB reduction, TNB absorbance 405 nm | hit rate 3% among 360,000 | AID 485364; note: nearly all actives have a fitted effect of over 60% in size
#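 First, TGR (20 nM dispensed) and NADPH were mixed with compound. Second, a 15 min room-temperature incubation followed. Third, further NADPH and then DTNB were added to start the reaction. Finally, TNB absorbance was monitored kinetically.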
# FMDV inh: antivirals against foot and mouth disease virus | hit rate 1.2% among 410,000 | AID 1159524 | Potency, µM (highest dose often 57.9 µM), hits mostly inhibitors | FMDV antiviral cell-based qHTS; calls by dose curve; tested in HEK293T cells; note: read-out not given here; nearly all actives have a fitted effect of over 45% in size
# HCMV inh: blocks human cytomegalovirus replication; HFF cells, HCMV-luciferase reporter, 72 h; stronger effect = lower value; hit rate 4.5% among 410,000; AID 1259415; activity change, negative = inhibition, % at 57.5 µM; in the data active = activity change below about -60%; inconclusive = no clear call, values can overlap the other calls; inactive = above about -39%
#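 HFF cells seeded 16 h at 37C, treated with compounds, infected with luciferase-reporter HCMV at MOI 1 PFU/cell; luciferase read at 72 h post infection, normalized to buffer-only and Salinomycin controls.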
# HCV inhibitor: HCV inhibition | Huh7.5.1 HCVcc-Cre infection, luciferase reporter, 44 h | Potency, µM (top dose mostly 41.8 µM), actives largely listed as inhibitors | hit rate 3.4% among 340,000 | AID 651820
#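 A cell-based infection assay in which seeded cells (1,000 per well) receive test compound after 4 h, are inoculated with HCVcc-Cre at approximately 0.5 moi, and are incubated 44 h before luminescence detection.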
# Vaccinia Venus: inhibitors of vaccinia virus (Venus reporter) | Vaccinia virus Venus reporter expression, fluorescence | Potency, µM (series often up to 36.5 µM), usual class: inhibitors | hit rate 0.46% among 330,000 | AID 720580; calls by dose curve; tested in A549 cells; note: nearly all actives have a fitted effect of over 30% in size
# Vaccinia mCherry: vaccinia inhibition (mCherry reporter); Vaccinia virus mCherry reporter infection, fluorescence; hit rate 0.63% among 310,000; Potency, µM (top dose mostly 36.5 µM), usual class: inhibitors; calls by dose curve; tested in A549 cells; note: nearly all actives have a fitted effect of over 35% in size
# Hits are given with their value; - = inactive; ? = inconclusive; . = no result given; [ ] = remark or other dose. The list is not random: actives were taken first. Their share in the collection is about 9.3%. Unless noted, calls come from the whole dose curve; as a rule, active = well fitted curve in the direction sought with a large enough effect; inconclusive = small, poorly fitted or top-dose-only effect, or another doubt; inactive = no such curve, though single readings can be large; an effect the other way counts as inactive or inconclusive.
SMILES,Sm TGR block,FMDV inh,HCMV inh,HCV inhibitor,Vaccinia Venus,Vaccinia mCherry
N#C/C(=C\c1cccc(NC(=O)c2ccccc2Cl)c1)C(=O)NCCc1ccccc1,-,28µM,?,?,-,-
OC[C@H]1O[C@@H](n2cnc3c(Nc4ccccc4)ncnc32)[C@H](O)[C@@H]1O,-,-,-,-[8.37 µM],-,-
O=[N+]([O-])CC(=Nc1ccc(Cl)cc1)N/N=C\c1oc(O)c2ccccc12,13µM,-,-,?,-,-
O=C(Cc1ccc(F)cc1)NC(Cc1c[nH]c2ccccc12)C(=O)O (configuration not stated),-,-,-62,-,-,-
CC(C)(Oc1ccc(Cl)cc1)C(=O)Nc1ccncc1,-,?,-,11µM,?,.
CC(C)(C)c1ccc(C(=O)Nc2sc3c(c2C(=O)O)CCC3)cc1,-,-,-76,-,-,-
Cc1cc(C)c2nc(SC(C)C#N)cc(C)c2c1 (configuration not stated),-,-,-,10µM,-,.
CCCC(=O)NCC(c1cccs1)S(=O)(=O)c1ccc(Cl)cc1 (configuration not stated),-,-,-103,-,-,-
Cc1cc(N2CCNCC2)nc2ccccc12,22µM,-,-,-,-,-
c1ccc(C(NCCNC(c2ccccc2)c2ccccc2)c2ccccc2)cc1,-,-,-,?,.,.
Cc1c(/C=N/Nc2nc3ccccc3[nH]2)c2ccccc2n1C,-,?,-96,?,-,-
COc1ccc(Nc2nc3ccc(C)cc3n3cnnc23)cc1Cl,-,.,-,.,.,.
CCS(=O)(=O)n1nc(-c2ccc(Cl)cc2)nc1N,-,-,-,-,-,-
O=C(Nc1ccncc1)Nc1ccncc1,-,-,-,-,-,-
O=C(Cn1c(-c2cccs2)cc2ccccc21)NCCCN1CCN(c2ccccc2F)CC1,-,-,-68,.,-,-
CCC(Sc1nc2ncccc2[nH]1)C(=O)NC1CCC(C)CC1 (configuration not stated),-,-,-,-,-,-
CN1C/C(=C/c2cccnc2)C(=O)/C(=C/c2cccnc2)C1,?,3.2µM,-92,?,?,?
COC(=O)n1c(=O)oc2cc(S(=O)(=O)N3CCCCC3)ccc21,-,-,-,-,.,.
Cc1c(C(=O)NCc2ccc([N+](=O)[O-])cc2)sc(=O)n1Cc1ccc(-c2ccccc2)cc1,.,-,-84,.,-,-
COc1ccccc1Oc1nc(C)c(C(C)=O)cc1C#N,-,?,-,?,-,-
O=C(Nc1ccc(Oc2ccc(NC(=O)Nc3ccc([N+](=O)[O-])cc3)cc2)cc1)Nc1ccc([N+](=O)[O-])cc1,-,?,-95,5.6µM,-,?
OCC1OC(n2ccc3c(NO)ncnc32)C(O)C1O (configuration not stated),.,?,-98,?,1.1µM,?
CCOc1ccc2[nH]c(SCC(=O)OC)c([N+](=O)[O-])c2c1,45µM,-,-,-,-,-
Oc1cc2c(cc1O)[C@H]1c3ccc(O)c(O)c3OC[C@@]1(O)C2,2.2µM,-,-,?,-,-
Cc1ccc(C2=Nc3ccccc3N(CC(=O)NCc3ccc(F)cc3)C(=O)C2)cc1C,-,-,-,.,-,?
SMILES,Sm TGR block,FMDV inh,HCMV inh,HCV inhibitor,Vaccinia Venus,Vaccinia mCherry
Cn1c2ccccc2c(=O)c2ccc(NCCc3cccs3)cc21,.,-,-,11µM,?,-
COc1ccc(S(=O)(=O)N2CCOCC2)cc1NC(=O)COC(=O)c1[nH]c(C)c(C(C)=O)c1C,.,-,-,?,-,-
CC1CCN(C2=NC(=O)/C(=C/c3ccccc3F)S2)CC1,-,-,?,-,-,-
O=C(COc1ccc2ccc(=O)oc2c1)NC1CCCC1,-,-,-62.3,-,.,.
CC(C)C[C@@H](CNCC(=O)[C@H](C)NC(=O)c1[nH]cnc1C(=O)N[C@@H](C)CN)NC(=O)c1nc[nH]c1C(=O)N[C@@H](Cc1ccccc1)C(=O)O,.,-,-,-,-,-
COc1ccc(CCNC(=O)c2ccc(Nc3nc4ccccc4n4nnnc34)cc2)cc1OC,-,?,-114,.,-,-
CCOC(=O)CCCNC(=O)CSc1nnc(-c2ccccc2)c(-c2ccccc2)n1,-,-,-,-,-,-
CCOc1ccc(NC(=O)CSc2nc(=O)n(Cc3ccccn3)c3c2CCC3)cc1,-,-,?,-,-,-
Cc1noc(C)c1C(=O)Nc1nc2ccc(S(C)(=O)=O)cc2s1,-,?,-,-,-,-
O=C(/C=C/Nc1ccccc1)c1ccc(Cl)cc1Cl,-,-,-,-,.,.
O=C(Nc1ccc2c(c1)nc1n2CCN(C2CCCCC2)C1)NC1CCCCC1,13µM,.,.,.,.,.
CCOc1ccc(OCCOCCN2CCOCC2)cc1,-,-,-,-,-,-
CC(=O)Nc1ccc(NC(=O)C2CCC(CNS(=O)(=O)c3cccc4nsnc34)CC2)cc1 (configuration not stated),-,-,-,-,-,-
Cc1cc(C(=O)NC(Cc2c[nH]c3ccccc23)C(=O)O)c(C)o1 (configuration not stated),-,-,-,-,-,-
O=C(CNC(=O)/C=C/c1ccco1)N=Nc1c(O)[nH]c2ccccc12,7.1µM,-,-,-,.,.
COc1ccccc1C(=O)Nc1nnc(-c2ccc3c(c2)CCCC3)o1,-,-,-76,-,-,-
Cn1c(=O)c2c(nc(CN3CCN(Cc4ccccc4)CC3)n2CCN2CCOCC2)n(C)c1=O,40µM,-,-,-,.,.
O=C(Cn1cc(S(=O)(=O)N2CCN(c3ccccc3F)CC2)c2ccccc2c1=O)NCCCN1CCCCCC1,-,-,-,22µM,-,?
COc1ccc(NC2c3ccccc3C(=O)N2Cc2ccco2)cc1OC (configuration not stated),-,-,?,-,-,?
CC(C)CCNC(=O)c1cccc(Nc2nc3ccccc3n3nnnc23)c1,-,-,-81,.,?,?
O=C(Cc1cccc2ccccc12)N/N=C/C=C/c1cccc([N+](=O)[O-])c1,-,-,-,?,-,?
Cc1ccc(C)c(NC(=S)NCC(c2ccccc2)N(C)C)c1 (configuration not stated),-,-,?,-,-,-
Oc1ccccc1C=NN=C1c2ccccc2-c2ccccc21,.,-,-,8.91µM,-,-
O=C(Nc1nnc(-c2ccncc2)o1)c1ccc2ccccc2c1,-,-,-95,-,-,-
CN1CCN(Cc2nc3ccccc3c(=O)n2Cc2nc(-c3cccc([N+](=O)[O-])c3)cs2)CC1,-,-,-,2.5µM,-,-
SMILES,Sm TGR block,FMDV inh,HCMV inh,HCV inhibitor,Vaccinia Venus,Vaccinia mCherry
COc1cccc(-n2c(=O)c3sc4ccccc4c3n(CC(=O)Nc3ccccc3OC)c2=O)c1,-,-,-,.,-,-
CCC(=O)N1CCc2cc(S(=O)(=O)CCC(=O)N3CCN(c4cccc(Cl)c4)CC3)ccc21,-,-,-,.,-,-
CC(Sc1cccc[n+]1[O-])C(=O)Nc1cc(Cl)c(Cl)cc1Cl (configuration not stated),.,-,-,-,-,-
CCN(CC)c1ccc(/C=N/Nc2nc3ccccc3[nH]2)cc1,?,-,.,13µM,.,.
CC(C)CC(=O)/C(=C\c1ccc(Cl)cc1Cl)n1cncn1,22µM,7.9µM,.,?,13µM,?
NCc1c(O)ccc2ccccc12,13µM,.,-,.,.,.
Cc1cc(N2CCCC2)nc2ccccc12,.,-,-,-,.,.
CC(C)Cn1c(/C=N/Nc2nc3ccccc3[nH]2)nc2ccccc21,-,25µM,-97,2.5µM,?,?
